Results as given in the supplement of paper PMC3334620.
The full ranking holds about 33,000 sequences; the median of “E-score (-0.5 to 0.5)” is about -0.054, and the highest 2% start at about 0.39. The list comes from a sample in which the highest values are over-represented; it also holds similar and randomly drawn sequences.

molecular target: Ylr278c (UniProt Q05854); experiment: PBM E-score (8-mer binding enrichment) (E-score (-0.5 to 0.5)); higher = stronger / more preferred TF binding; details: protein concentration: 200 nM; construct: GST-DNA-binding domain
Description: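 Universal 'all 10-mer' protein binding microarrays (Agilent AMADID 015681) probed with GST-tagged S. cerevisiae TFs (full-length or DBD) made by in vitro transcription/translation (PURExpress), about 100-200 nM. Bound TF was detected with fluorescent anti-GST. Each ungapped 8-mer (which stands for itself and its reverse complement) is scored by the PBM enrichment score (E-score), a modified Wilcoxon-Mann-Whitney statistic from -0.5 to +0.5, computed with the Universal PBM Analysis Suite. Scale: above 0.35 generally sequence-specific binding.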

UniProt Q05854, sequence (Q05854 whole entry, the tested form may be a part): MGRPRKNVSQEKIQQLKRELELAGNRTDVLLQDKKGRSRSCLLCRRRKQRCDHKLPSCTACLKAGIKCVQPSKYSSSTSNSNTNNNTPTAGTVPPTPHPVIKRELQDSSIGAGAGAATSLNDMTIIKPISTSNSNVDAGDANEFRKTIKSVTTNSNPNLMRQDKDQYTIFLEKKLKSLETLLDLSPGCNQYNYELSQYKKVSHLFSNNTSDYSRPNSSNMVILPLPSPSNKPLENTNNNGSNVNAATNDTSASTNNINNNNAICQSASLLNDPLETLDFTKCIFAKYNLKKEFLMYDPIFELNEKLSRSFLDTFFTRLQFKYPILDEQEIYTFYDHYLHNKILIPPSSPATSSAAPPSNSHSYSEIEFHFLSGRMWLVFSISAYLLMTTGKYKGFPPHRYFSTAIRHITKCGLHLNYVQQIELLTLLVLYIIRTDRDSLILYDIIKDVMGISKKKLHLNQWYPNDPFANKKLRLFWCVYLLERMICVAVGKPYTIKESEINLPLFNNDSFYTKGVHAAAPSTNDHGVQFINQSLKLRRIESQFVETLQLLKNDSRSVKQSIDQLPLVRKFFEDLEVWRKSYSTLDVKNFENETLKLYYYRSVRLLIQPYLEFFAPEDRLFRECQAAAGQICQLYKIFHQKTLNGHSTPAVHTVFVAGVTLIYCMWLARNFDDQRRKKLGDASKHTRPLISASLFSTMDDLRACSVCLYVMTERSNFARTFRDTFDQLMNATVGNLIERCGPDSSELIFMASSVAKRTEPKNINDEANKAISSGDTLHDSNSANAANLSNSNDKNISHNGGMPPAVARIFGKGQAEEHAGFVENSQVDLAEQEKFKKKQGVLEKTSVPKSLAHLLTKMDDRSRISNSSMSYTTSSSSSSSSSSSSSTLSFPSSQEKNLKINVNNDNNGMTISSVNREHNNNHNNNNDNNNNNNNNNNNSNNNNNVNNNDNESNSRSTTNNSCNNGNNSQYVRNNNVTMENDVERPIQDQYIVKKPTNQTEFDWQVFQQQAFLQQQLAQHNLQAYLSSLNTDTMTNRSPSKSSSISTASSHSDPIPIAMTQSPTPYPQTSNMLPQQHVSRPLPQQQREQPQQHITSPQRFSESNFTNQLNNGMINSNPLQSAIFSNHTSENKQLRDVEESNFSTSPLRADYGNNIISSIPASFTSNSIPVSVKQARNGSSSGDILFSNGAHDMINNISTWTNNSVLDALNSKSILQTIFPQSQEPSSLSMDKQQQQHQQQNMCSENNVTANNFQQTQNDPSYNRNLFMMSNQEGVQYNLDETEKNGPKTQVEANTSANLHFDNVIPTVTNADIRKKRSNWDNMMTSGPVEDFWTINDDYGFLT

Sequence	PBM E-score
CCCACCGC	0.225
AACGCCGG	0.424
AATAGATT	-0.0366
GAAACTTC	0.0593
GAGTCTCC	0.291
CTGGAGTA	-0.0695
ATATTCCC	0.277
CGGAAAAG	0.373
GAGGGGTA	-2e-05
AGTCGGGA	0.142
GTCCCTAA	-0.0663
GACGGCGC	0.169
AACTTGTC	0.0361
GGCGCACA	0.145
ATGCTACG	-0.0841
AGCTGGTG	-0.109
TCAATTCA	-0.0799
ACTCGGAG	0.428
GAGACTCC	0.249
ACATCAAC	0.05
CTTAGGTA	-0.0818
ACGTCTTA	-0.241
CCGATTCG	0.267
CATTCCTA	-0.212
GGGCGTTA	-0.101

Sequence	PBM E-score
CGGATGTC	0.4
GGCGGACC	0.413
CTAGATAG	-0.28
GCTTGTTA	0.0864
GCGCGGAA	0.387
CTCTCCGC	0.325
GTCCCGGA	0.439
AATCCGAT	0.421
ATGGCTGA	-0.344
CCCCGGAA	0.406
GTGGAATA	0.0653
GAGCGCTC	0.0431
AAACTGCC	-0.0969
CGAATGTC	0.101
ACAGGAGC	-0.0789
CCGGAACG	0.411
ATAAATAT	0.106
AAAAGGTG	-0.196
CGGAGTAG	0.465
CATCGGTC	0.15
GGCTCCAA	-0.0143
ATGCAGAA	-0.16
ACATGCTC	-0.0918
CGCGCAAG	0.0504
AGGAGATA	-0.016

Sequence	PBM E-score
AGCCGGGA	0.272
AGGACCGA	0.0864
CTGTCTGC	-0.222
ATCCCGGC	0.391
ACTCCGTC	0.459
GATCGGGA	0.227
GCCGGGAC	0.255
AGCCGGAC	0.407
CATCCGCG	0.197
AACCCCGG	0.458
GATGACGC	-0.146
GGAGAATA	0.189
GCAGGATA	-0.221
CCTAGCTA	-0.246
CCTCTCAA	0.0673
CCCCAGAA	0.00338
ATCTCCGC	0.47
GTCAAGAC	-0.133
CATAGGAG	-0.136
CGAACGCA	0.106
AGAGTTGG	-0.115
CCCTTTAA	-0.0852
TAGTTTCA	-0.0254
CTCCCCGC	0.288
GGCCGATA	0.3

Sequence	PBM E-score
AGACGGAG	0.392
GGGAGTTA	0.195
GCCTCCAC	-0.044
AGCAGCCA	-0.259
CATTCAAG	-0.154
AGATTGGG	0.0161
GTTCTAGA	0.0109
GATTCGGA	0.363
CAATCCGG	0.393
CGCCGTAC	0.163
AACCGAAT	0.133
CGTGCCAA	-0.0693
ATCGGCGG	0.42
ACGGAGAG	0.336
ATAGAGAC	-0.248
CACGGAGC	0.403
ATGTCCCC	0.042
AACCCAGG	-0.176
GGTATCGA	-0.0372
GAACCGGC	0.283
ATGCTGCA	-0.178
ACACCTGG	-0.243
ACGGCCCC	-0.034
CACCTCCG	0.425
TCCGGCCA	0.409

Sequence	PBM E-score
CATCTTTA	-0.0964
ATCCAGAT	-0.146
CCCTTAGA	-0.393
AGGGGTTC	0.0104
CTTAAGAA	-0.14
CTAAACAC	-0.033
GACTTTCC	0.137
CGGCATTA	0.405
AAATCCGT	0.362
AACGGAGC	0.309
AACACCTC	-0.251
CCCGACGA	0.213
ATCGGCGC	0.326
GAGTGAGC	-0.125
GGGACCGA	0.164
CGGAGAAC	0.445
ACTCGGTG	0.0389
TCGATGAA	-0.11
CGTTCGTA	0.0114
AGCCCATG	-0.131
ACCTTCTA	-0.186
AGGCGGGG	0.221
ATTAACCG	0.322
AAACGGAC	0.197
AAACAGCA	0.0669

Sequence	PBM E-score
GACTAAAC	-0.0103
CATCGCAA	-0.28
ACACCCCC	-0.133
ACCCGGCC	0.272
CCGGACTA	0.458
GTCGGACA	0.386
CCGCGGAC	0.429
GCCCCGGA	0.439
AGAAGCCG	0.241
AGCCGCAT	0.105
AGTTCGGG	0.281
GGACACCA	0.0663
CAACACTC	0.133
GGCCGGAA	0.422
GCCGGAAA	0.428
CACCATCA	-0.0978
ATCCGCAT	0.263
ACTCCGGG	0.481
ACCCACAA	0.00936
CAGTATCG	0.0195
AAGGAAGC	-0.162
CCCAATAA	-0.0977
AATTCTCT	-0.113
AAAGCCGT	0.137
AGCGGACA	0.294

Sequence	PBM E-score
ATCCGAAT	0.395
CATGGCCG	0.224
ACACAAGA	-0.0979
ACGCCCGG	0.305
GTCCCCGA	0.217
GCCAACGA	-0.181
ATCCGGCG	0.432
ATCCCGGG	0.392
CCCCGGGG	0.412
GCAACAGA	0.0725
CGGGCGTA	0.178
AGCTTCCG	0.24
AACGGAAA	0.374
CACCGGTG	0.306
CTGAAAAG	-0.131
ACGGAGGA	0.383
CAGTCCGC	0.202
CGGAGAAA	0.477
AGGCGGAT	0.237
CAGATAAC	0.123
CTGAGTTC	0.0225
AACGGGCA	-0.0928
AGACTCCT	-0.224
CGGGAACA	0.192
